# Measured values reported in the supplement of paper PMC6555819.
# Experiments:
# Assay in all cases: PBM binding z-score (relative to random genomic background probes); higher = stronger binding; sequences stand for … in GC…GCGATTGACAGCGTAGAATGAAGG
# [1] = system: RARb homodimer (NR concentration 270 nM)
# In short: (§1)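 Each nuclear receptor dimer, without ligand, was incubated for 1 h on custom Agilent 4×180K protein-binding microarrays. Binding was detected with antibodies against each partner (one per run), and scanned fluorescence was regression-normalized. The binding z-scores are referenced to random human genomic background probes.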
# [2] = system: RARg:RXRa (NR concentration 270 nM, RXRa partner concentration 90 nM)
# In short: as §1
# [3] = system: RARg homodimer (NR concentration 270 nM)
# In short: as §1
# [4] = system: RXRa DBDmut IVT, anti-RXR (DBD mutation: RXRa K156A/R161A, NR concentration 90 nM)
# In short: as §1
# [5] = system: RXRa homodimer (NR concentration 180 nM)
# In short: as §1
# [6] = system: THRa:RXRa (NR concentration 90 nM, RXRa partner concentration 90 nM)
# In short: as §1
# [7] = system: THRa homodimer (NR concentration 90 nM)
# In short: as §1
# [8] = system: VDR homodimer (NR concentration 270 nM)
# In short: as §1
Sequence,PBM binding z-score [1],PBM binding z-score [2],PBM binding z-score [3],PBM binding z-score [4],PBM binding z-score [5],PBM binding z-score [6],PBM binding z-score [7],PBM binding z-score [8]
ACTATTAGTTGAGACGAGAGCAACCGATAGGTTG,-0.441,0.044,0.359,-0.00279,0.11,-0.0893,-0.555,-0.215
CTACCAAGGTGAACAAGGTCGTTGTTTACTATTC,1.97,1.78,1.27,1.63,1.9,3.23,1.76,2.16
AGAATGAGGTTAAGATCAGGAAAACAGAATACAT,0.79,2,1.73,0.917,2.65,2.28,0.529,0.435
AGAACGAGGGCAATGGGTTGATAGCACGGGTGGC,1.6,1.47,1.68,1.84,1.09,1.12,0.645,4.19
CGTCCAAGGTCAAAGGTAAGTGAAGAGATGACGG,4.06,6.23,6.89,3.8,7.74,3.91,1.96,2.48
CCAGACAGGTGAAAGGTAACTCATTCTGGTACGC,0.992,1.41,0.877,0.192,2.12,1.13,0.167,0.0322
AATACAGGGTCACCGTAGGCCAGAGTACGCACAG,3.94,6.08,5.9,2.62,7.11,4.55,1.77,2.81
CCGACTGGGGCAAGGTTTCCATAACGCACAGCCA,0.28,0.112,0.326,-0.561,-0.0639,-0.0993,-0.3,-0.47
CCTTACGGGTCACTGACAGGTTCTAGCATTTGGA,3.15,4.85,4.15,1.95,4.61,2.45,0.145,1.03
CTCGAAAGGTCCTGCTCAGGTGAGTATACCAAAC,0.614,0.95,0.414,-0.0806,0.666,2.11,0.634,-0.488
GCTCGGAGGACAAGGTCAGCGCTTTGTCCGTAGA,3.72,3.85,4.29,0.531,3.07,3.23,1.82,0.607
GCTCGGAGGACAAGGTAAGAGCTTTGTCCGTAGA,-0.035,-0.119,0.491,-0.345,-0.527,0.97,-0.444,-0.59
TCTAGCGGGCCAGAGGGTCACTCAAGAGGTACGG,2.86,2.61,1.98,0.0957,2.37,1.51,-0.522,0.587
ATCGGAAGGTCGACGAGGTGAGTATACACCGTTT,1.95,2.32,2.65,0.311,2.37,3.04,0.579,0.813
TGTCGGAGGACACGAAGGTCAGAGCTTTCCAGAG,3.4,3.38,4.14,-0.488,1.8,2.92,0.651,0.981
AGAATGAGGTTATACTTAGATCAGGGAAGAAAGT,0.8,1.56,1.14,1.87,1.87,1.96,0.882,0.999
CGTCTAAGTTCAACTAAGGTAACGTAAAGCACGC,3.13,4.18,4.79,4.84,3.54,4.95,2.6,4.24
CCTATTAGTTGACCATAAGGGAAACCGAAGCTCG,0.512,0.264,0.552,0.71,0.398,0.545,0.494,0.692
ATCTCTAGGTAAGACTCAGTTAAGTGAAGAACGC,0.172,0.0663,0.313,0.443,0.197,0.607,0.783,0.377
ATCTCTAGGTAAGATTCAGTTCAGTGAAGAACGC,0.59,0.513,0.134,0.381,0.0885,0.976,0.542,1.31
CCGACTGGGGTATAAGGTTACCATAAGCCAGCCC,0.893,0.542,0.421,-0.174,1.11,2.02,1.21,-0.0356
CCGAGTAGGTTATGGGACATTCAGGCAACGGTGA,0.969,0.533,0.86,0.181,0.607,0.565,0.413,0.326
TCTGCTAGGTCAGTTGGCCAGCTAACGAGCTGCC,2.15,2.56,3.53,0.428,0.616,1.27,-0.473,-0.804
TAGGCTAGGTCATGCGGGCCAGTATAGTGTCGGC,3.1,3.73,4.44,0.47,3.14,2.77,0.748,0.519
TCATATAGGTAAACAGGTGAAAGTACGTAAGTTA,0.897,0.775,0.637,1.58,1.31,0.952,0.331,0.523
GCGACTGGGGCAAAGCAGGTTACCAGAAGGTTGG,1.32,0.622,0.806,-0.155,0.313,2.87,-0.356,-0.376
CGAACTAGGTCATTGACAGGACAGGGAATAGTAA,2.89,4.58,4.36,2.18,2.59,2.99,1.01,1.02
TCTAGCAGGCCAGAGGGTCACTGAAGAGGTACGG,2.72,2.74,1.97,-0.0936,2.63,1.7,-0.233,0.299
